In PubChem BioAssay (NCI) one finds growth data, which are given here for eight molecules.

Some test systems named below: NCI-H23 lung; NCI-H226 lung; NCI-H322M lung; HOP-62 NSCLC; NCI-H460 lung; HOP-92 NSCLC; NCI-H522 lung; A549/ATCC NSCLC; 786-0 renal; COLO 205 colon; DU-145 prostate; K-562 leukemia; MALME-3M melanoma; MDA-MB-231 breast; RXF 393 renal; SF-268 CNS; SF-295 CNS; SF-539 CNS; UACC-257 melanoma; M14 melanoma.
Holding throughout (assay): NCI-60 one-dose screen, 48 h (100 = growth as untreated, 0 = no growth, -100 = all killed)
What all share (conditions): 10 µM

Molecules are shown by their SMILES. The panel holds about 83,000 compounds, 20% with a hit somewhere; the sample as a whole holds those more often.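 Single-concentration screen, 48 h exposure, 96-well plates. Endpoint: percent growth. Below 10 = active.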 Unmarked numbers belong to inactive results. The source made the active and inactive calls.

As to `COc1ccc(C2C=C(c3ccc(OC)c(OC)c3)N=C3SC=CN32)c(Br)c1` (configuration not stated), the growth in the assay on NCI-H23 lung was 89.3%; in the assay on NCI-H226 lung, 70.7%; in the assay with NCI-H322M lung, 87.5%; with HOP-62 NSCLC, 103%; in the assay with NCI-H460 lung it was 87.5%; in the assay with HOP-92 NSCLC, 77.5%. Moreover, the growth in the assay with NCI-H522 lung was 60.8%; in the assay on A549/ATCC NSCLC it was 82.3%; in the assay with 786-0 renal it was 92.3%; with COLO 205 colon, 94.8%; in the assay with DU-145 prostate it was 82.7%; in the assay with K-562 leukemia it was 8.77% (active). In addition, the growth in the assay with MALME-3M melanoma is 88.7%; in the assay on MDA-MB-231 breast, 78%; in the assay with RXF 393 renal, 98.5%; with SF-268 CNS it was 90.4%; in the assay on SF-295 CNS, 74.9%; in the assay on SF-539 CNS, 87.1%. For the same molecule, the growth in the assay on UACC-257 melanoma is 97.3%.
Regarding `CCc1ccc(-c2nnc(COc3ccc(-c4nc5cc(Cl)c(Cl)cc5[nH]4)cc3OC)o2)cc1`, the growth is 67.8% in the assay on NCI-H23 lung; 103% with NCI-H226 lung; 83.6% in the assay with NCI-H322M lung; 102% with HOP-62 NSCLC; 24.5% in the assay on NCI-H460 lung; 72.2% in the assay on HOP-92 NSCLC. Moreover, the growth was 82.8% in the assay with NCI-H522 lung; 39.3% with A549/ATCC NSCLC; 77.1% in the assay with 786-0 renal; 57.1% with COLO 205 colon; 66.6% with DU-145 prostate; 15.5% in the assay with K-562 leukemia. Besides, the growth in the assay with MALME-3M melanoma is 57.9%; with MDA-MB-231 breast it was 58%; in the assay with RXF 393 renal, 46%; in the assay on SF-268 CNS it was 99.1%; in the assay on SF-295 CNS, 88.2%; in the assay on SF-539 CNS it was 26.1%. Moreover, the growth with UACC-257 melanoma is 91.4%; in the assay with M14 melanoma, 52.6%.
Turning to `C=CCNC(=S)NN`, the growth in the assay on NCI-H23 lung was 98.2%; in the assay on NCI-H226 lung it was 106%; in the assay on NCI-H322M lung it was 82.4%; in the assay with HOP-62 NSCLC it was 81.2%; with NCI-H460 lung it was 99%; with HOP-92 NSCLC it was 84.6%. Moreover, the growth in the assay with NCI-H522 lung was 91.6%; in the assay on A549/ATCC NSCLC, 69.6%; in the assay with 786-0 renal, 98.4%; with COLO 205 colon, 107%; in the assay with DU-145 prostate, 92.5%; in the assay with K-562 leukemia, 52.4%. The growth in the assay with MALME-3M melanoma is 79.7%; in the assay on MDA-MB-231 breast, 90.9%; in the assay on RXF 393 renal, 105%; with SF-268 CNS, 95.8%; in the assay with SF-295 CNS it was 88.8%; in the assay with SF-539 CNS, 95.1%. Besides, the growth with UACC-257 melanoma was 50.7%; in the assay with M14 melanoma it was 97.9%.
As to `C=C[C@]1(C)C=C2C(=O)[C@@]3(O)OC(=O)[C@@]4(CCCC(C)(C)[C@H]34)[C@@]2(O)CC1`, the growth in the assay on NCI-H23 lung was -60.6% (active); in the assay on NCI-H226 lung, -55.8% (active); in the assay with NCI-H322M lung, -27.4% (active); in the assay with HOP-62 NSCLC it was -1.33% (active); in the assay with NCI-H460 lung, 0.905% (active); in the assay with HOP-92 NSCLC it was -87.6% (active). Moreover, the growth in the assay with NCI-H522 lung is -71.7% (active); in the assay with A549/ATCC NSCLC it was -66.6% (active); with 786-0 renal it was -98.5% (active); with COLO 205 colon, -98.2% (active); in the assay with DU-145 prostate, -99.4% (active); in the assay with K-562 leukemia, 1.73% (active). The growth in the assay on MALME-3M melanoma is -69.6% (active); in the assay on MDA-MB-231 breast, -71.9% (active); in the assay with RXF 393 renal, -97.4% (active); in the assay with SF-268 CNS, -66.7% (active); with SF-295 CNS it was -17.2% (active); in the assay on SF-539 CNS, -97.6% (active). The growth in the assay with UACC-257 melanoma was -93% (active).
Turning to `CC(C)/C=N/NC(N)=S`, the growth in the assay on NCI-H23 lung was 96.6%; in the assay with NCI-H226 lung, 95.7%; in the assay on NCI-H322M lung it was 101%; in the assay on HOP-62 NSCLC, 75.6%; in the assay on NCI-H460 lung it was 97.4%; in the assay with HOP-92 NSCLC, 73.1%. In addition, the growth with NCI-H522 lung is 94%; in the assay on A549/ATCC NSCLC it was 71.8%; in the assay with 786-0 renal, 100%; with COLO 205 colon, 103%; in the assay with DU-145 prostate, 95.3%; in the assay on K-562 leukemia it was 47.3%. Also, the growth in the assay with MALME-3M melanoma was 80.3%; with MDA-MB-231 breast, 86.2%; with RXF 393 renal, 106%; in the assay on SF-268 CNS it was 99.9%; with SF-295 CNS it was 90.5%; in the assay on SF-539 CNS, 102%. In addition, the growth with UACC-257 melanoma is 40.5%.
In the case of `Fc1ccc2[nH]c3c(NCCCN4CCOCC4)ncnc3c2c1`, the growth with NCI-H23 lung is 83.2%; in the assay on NCI-H226 lung, 62.2%; with NCI-H322M lung, 53.6%; with HOP-62 NSCLC, 32.7%; in the assay with NCI-H460 lung, 54%; in the assay on HOP-92 NSCLC, 63.9%. For the same molecule, the growth is 58.1% in the assay on NCI-H522 lung; 54.5% with A549/ATCC NSCLC; 24.1% with 786-0 renal; 53.4% with COLO 205 colon; 79.2% with DU-145 prostate; 73.9% in the assay with K-562 leukemia. In addition, the growth is 61.5% in the assay with MALME-3M melanoma; 55.6% in the assay on MDA-MB-231 breast; 60.8% in the assay on RXF 393 renal; 61.5% in the assay with SF-268 CNS; 39% with SF-295 CNS; 65% in the assay on SF-539 CNS. Also, the values for the growth with UACC-257 melanoma and with M14 melanoma were 107% and 85.3%, respectively.
Turning to `Cc1cc(/C=C2\SC(=Nc3ccccc3)N(C3CCCC3)C2=O)c(C)n1-c1ccc(Cl)cc1`, the growth in the assay with NCI-H23 lung was -19.8% (active); in the assay on NCI-H226 lung it was -66.6% (active); in the assay with NCI-H322M lung it was -55% (active); with HOP-62 NSCLC, -69.6% (active); in the assay on NCI-H460 lung it was -57.4% (active); in the assay with HOP-92 NSCLC, -74.2% (active). Moreover, the growth in the assay with NCI-H522 lung is -66.8% (active); in the assay on A549/ATCC NSCLC it was -27.5% (active); in the assay on 786-0 renal it was -85.1% (active); with COLO 205 colon, -94.5% (active); in the assay on DU-145 prostate, -79.1% (active); in the assay with K-562 leukemia it was -22.8% (active). In addition, the growth in the assay with MALME-3M melanoma is -72.8% (active); in the assay on MDA-MB-231 breast, -53% (active); with RXF 393 renal, -90.2% (active); with SF-268 CNS it was -47.5% (active); in the assay on SF-295 CNS, -70.3% (active); with SF-539 CNS it was -70.8% (active). The results for the growth in the assay with UACC-257 melanoma and in the assay on M14 melanoma were -70.8% (active) and -69.9% (active), respectively.
As for `CCOCC[P+](c1ccccc1)(c1ccccc1)c1ccccc1`, the growth is 36% with NCI-H23 lung; 80% with NCI-H226 lung; 82% in the assay with NCI-H322M lung; 50.3% in the assay with HOP-62 NSCLC; 58.7% with NCI-H460 lung; -6.22% (active) with HOP-92 NSCLC. Further, the growth in the assay with NCI-H522 lung was 26.2%; in the assay on A549/ATCC NSCLC, 45.3%; in the assay with 786-0 renal, 72.5%; with COLO 205 colon, 44.5%; in the assay with DU-145 prostate, 59.8%; in the assay on K-562 leukemia it was 20%. Also, the growth with MALME-3M melanoma is 61.1%; in the assay on MDA-MB-231 breast, 63.5%; in the assay on RXF 393 renal it was 79.2%; in the assay with SF-268 CNS it was 61.9%; in the assay with SF-295 CNS it was 39%; in the assay with SF-539 CNS it was 56.2%. The growth is 14% in the assay with UACC-257 melanoma and 60.8% in the assay on M14 melanoma.
